Measured values as given in article PMC10668032, “Altered binding affinity of SIX1-Q177R correlates with enhanced WNT5A and WNT pathway effector expression in Wilms tumor”.
In all, about 33,000 sequences were measured (“e-score”: median about -0.053, highest 2% from about 0.38 on). Shown is part of a subset that was picked to be rich in the highest values.

molecular target: T1, SIX1 homeodomain (reference allele) (human, UniProt Q15475 108-198); assay: universal protein binding microarray; Universal all-10-mer PBM (8x60K, AMADID 030236), 300 nM GST-tagged protein, Alexa Fluor 488 anti-GST; buffer, salt, pH and temperature not stated (as in Berger); high values mean tight binding; conditions: protein: ivt; tags: N-terminal GST; dsDNA, one strand shown
T1 sequence: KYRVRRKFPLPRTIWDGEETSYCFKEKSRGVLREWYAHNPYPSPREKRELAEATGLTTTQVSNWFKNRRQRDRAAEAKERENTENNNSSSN
Summary of the method: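 After in vitro transcription/translation, GST-tagged homeodomains were quantified against a recombinant GST standard curve by anti-GST western blot. They were then placed in duplicate at 300 nM final concentration on universal 'all 10-mer' protein binding microarrays of 8×60K format.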

Row | Sequence | binding signal [E-score]
1 | GGTGATAC | 0.4856 ± 0.00178
2 | AATAATAC | 0.345 ± 0.0992
3 | GATACGCA | 0.4207 ± 0.00257
4 | AATGGTGT | 0.287 ± 0.00727
5 | GGAGCATA | 0.213 ± 0.018
6 | ATCACTCA | 0.335 ± 0.0213
7 | ACCATATA | 0.274 ± 0.008
8 | GTATTGCA | 0.169 ± 0.0405
9 | ATACTAGA | 0.218 ± 0.0317
10 | AGTGACAC | 0.354 ± 0.0169
11 | AGAGGTAT | 0.399 ± 0.0394
12 | CCCAGATA | 0.302 ± 0.0141
13 | GGTTTCGA | 0.172 ± 0.0592
14 | GATACTCC | 0.45 ± 0.00694
15 | ATGCGGTA | 0.265 ± 0.0333
16 | TAGATATA | 0.323 ± 0.076
17 | ATCATAAC | 0.2814 ± 0.00204
18 | TACGCGCA | 0.174 ± 0.0401
19 | ATGCGATC | 0.309 ± 0.0257
20 | CGATCCGC | 0.418 ± 0.0398
21 | ACTATCGA | 0.263 ± 0.00274
22 | CCGTATTC | 0.177 ± 0.00726
23 | AAAATGAT | 0.187 ± 0.101
24 | ATACGGGA | 0.367 ± 0.0155
25 | GGTGATCA | 0.315 ± 0.0247

Row | Sequence | binding signal [E-score]
26 | ATCACCTA | 0.232 ± 0.0325
27 | ATATCTAA | 0.316 ± 0.0663
28 | GATCTCGA | 0.221 ± 0.00099
29 | ATATGCGG | 0.274 ± 0.0261
30 | ATACATCG | 0.238 ± 0.0407
31 | ATCTAGGG | 0.187 ± 0.0244
32 | GATGATGA | 0.189 ± 0.0213
33 | GAAATACC | 0.1851 ± 0.00123
34 | GGATCCAA | 0.41 ± 0.0258
35 | CATATTAG | 0.191 ± 0.0531
36 | ATCCTCGG | 0.23 ± 0.0328
37 | GTGTGAGA | 0.245 ± 0.029
38 | CATATACC | 0.282 ± 0.0234
39 | TCCTATCA | 0.307 ± 0.0417
40 | GATAGTAA | 0.221 ± 0.00274
41 | ATCGGTTG | 0.238 ± 0.008
42 | ATACCCTC | 0.441 ± 0.0106
43 | CTATACTC | 0.243 ± 0.0735
44 | GATCCGAA | 0.357 ± 0.0457
45 | AGCATGAT | 0.2 ± 0.0238
46 | GATAACTA | 0.154 ± 0.00881
47 | GTATTAGA | 0.237 ± 0.0563
48 | AAGTATTG | 0.157 ± 0.085
49 | CAGGATTA | 0.213 ± 0.0434
50 | AATGTATC | 0.363 ± 0.0137

Row | Sequence | binding signal [E-score]
51 | ATCTCCAC | 0.204 ± 0.00599
52 | GATTATCA | 0.2193 ± 0.00188
53 | CCGACAGA | 0.195 ± 0.026
54 | ATCCATCG | 0.246 ± 0.0374
55 | CAGCGATC | 0.265 ± 0.0201
56 | CCGCCATA | 0.209 ± 0.0131
57 | ACCATAGA | 0.197 ± 0.0646
58 | CATATCAC | 0.446 ± 0.0382
59 | CATCCGGA | 0.21 ± 0.0635
60 | GAACACCC | 0.205 ± 0.0407
61 | CGGATATA | 0.422 ± 0.00574
62 | GATCAGCC | 0.293 ± 0.0341
63 | ATTGATCC | 0.406 ± 0.0164
64 | CTGGTATC | 0.45 ± 0.00737
65 | ATATGCGA | 0.276 ± 0.0349
66 | ATCGTCTC | 0.304 ± 0.0389
67 | CCGATACA | 0.355 ± 0.0604
68 | ATCATGAC | 0.197 ± 0.0404
69 | GAAGGATC | 0.39 ± 0.012
70 | ATACTGGG | 0.225 ± 0.0379
71 | AGTATACC | 0.389 ± 0.0206
72 | ATCTCCTA | 0.159 ± 0.082
73 | ACATCCGG | 0.174 ± 0.064
74 | GGGATCCC | 0.415 ± 0.0591
75 | CGGTATAA | 0.294 ± 0.0192

Row | Sequence | binding signal [E-score]
76 | GAAGTATA | 0.261 ± 0.108
77 | AACGATAC | 0.435 ± 0.0105
78 | GGAGTATA | 0.319 ± 0.0316
79 | TCGATACA | 0.348 ± 0.00588
80 | CATGGATC | 0.307 ± 0.0322
81 | AACGTATC | 0.385 ± 0.067
82 | AGTATTGG | 0.204 ± 0.0532
83 | ATATCTCC | 0.424 ± 0.0218
84 | ACCGTATA | 0.278 ± 0.0281
85 | ACTCGATA | 0.303
86 | AGGGGTAC | 0.178 ± 0.0933
87 | CCCTTGGA | 0.213 ± 0.00655
88 | GCATATAA | 0.175 ± 0.0587
89 | TCACCCGA | 0.157 ± 0.0682
90 | CGGATTCC | 0.247 ± 0.00447
91 | GATCGATA | 0.408 ± 0.0108
92 | GATATTGA | 0.287 ± 0.088
93 | TGATAGCA | 0.323 ± 0.0297
94 | GTATTAAC | 0.272 ± 0.0619
95 | GGTATAAC | 0.301 ± 0.0179
96 | ATTAGTGA | 0.152 ± 0.0306
97 | GATCGTGA | 0.229 ± 0.0511
98 | ATACGTAT | 0.421 ± 0.00632
99 | TAACCCGA | 0.213 ± 0.0195
100 | AAGGATAA | 0.167 ± 0.034

Row | Sequence | binding signal [E-score]
101 | AGGTGTGA | 0.204 ± 0.0237
102 | GATCGTCC | 0.238 ± 0.0474
103 | ATGACACG | 0.289 ± 0.0161
104 | CCCGCGGA | 0.205 ± 0.00383
105 | GCCTAATA | 0.167 ± 0.0373
106 | GGGTATAA | 0.375 ± 0.0497
107 | AAATATCA | 0.224 ± 0.158
108 | AGATACCT | 0.42 ± 0.0259
109 | AACATATA | 0.235 ± 0.0646
110 | ATAGTGCA | 0.163 ± 0.0274
111 | GCAGTATA | 0.205 ± 0.0152
112 | ACGATAGG | 0.269 ± 0.00971
113 | AAGATCAC | 0.239 ± 0.0239
114 | ATTGATGC | 0.182 ± 0.0328
115 | CGGCGATA | 0.3475 ± 0.00182
116 | ATGATACG | 0.48 ± 0.01
117 | GATCAGAC | 0.249 ± 0.0505
118 | ATCGGTTC | 0.248 ± 0.0232
119 | CTTAGATC | 0.158 ± 0.00598
120 | AATATCCG | 0.317 ± 0.0622
121 | GATCCTAA | 0.262 ± 0.00612
122 | TATCAGGA | 0.397 ± 0.00041
123 | ATGTATGA | 0.261 ± 0.0176
124 | AGATGGAT | 0.328 ± 0.00364
125 | AGGGATTA | 0.305 ± 0.032

Row | Sequence | binding signal [E-score]
126 | ATACGGTA | 0.405 ± 0.0105
127 | AACGGATC | 0.376 ± 0.0111
128 | CGCGATCA | 0.272 ± 0.00455
129 | AATCTGAT | 0.289 ± 0.0333
130 | AGATCCCT | 0.292 ± 0.00813
131 | GCCAGATA | 0.213 ± 0.0509
132 | GATACTCA | 0.429 ± 0.0251
133 | AGGAATAC | 0.2106 ± 0.00182
134 | AGCCCCTA | 0.153 ± 0.0497
135 | ATCGGATC | 0.426 ± 0.0203
136 | AAGGTGAT | 0.1945 ± 0.00188
137 | CGATCGAG | 0.21 ± 0.0298
138 | ATCGGGGG | 0.223 ± 0.00524
139 | AGGTATTA | 0.385 ± 0.0849
140 | ATACCGAG | 0.304 ± 0.0181
141 | CATGATCC | 0.394 ± 0.00778
142 | AATACCTG | 0.178 ± 0.0145
143 | TCATCCGA | 0.255 ± 0.0149
144 | GACACCCA | 0.396 ± 0.0322
145 | GGTGTACA | 0.306 ± 0.0258
146 | ATCCAAGC | 0.169 ± 0.0665
147 | CGTATCTC | 0.378 ± 0.00747
148 | GATCCCTA | 0.3831 ± 0.000778
149 | ACTATCAC | 0.279 ± 0.062
150 | GTTAGATA | 0.248 ± 0.0413

Row | Sequence | binding signal [E-score]
151 | TAATCCTA | 0.215 ± 0.0252
152 | ATCGTGCC | 0.192 ± 0.00267
153 | ACACCGCT | 0.224 ± 0.00469
154 | ACCAGTAT | 0.24 ± 0.0167
155 | CAGTGAGA | 0.16 ± 0.032
156 | GAGCCGGA | 0.166 ± 0.0429
157 | AGCGGATG | 0.154 ± 0.049
158 | TAGTGTGA | 0.184 ± 0.00834
159 | GTATCAAC | 0.475 ± 0.0103
160 | ATACTCTA | 0.268 ± 0.0991
161 | AGACGTAT | 0.319 ± 0.0844
162 | ATCGGGTG | 0.32 ± 0.0738
163 | ACTGATAC | 0.465 ± 0.00916
164 | ATGACACC | 0.4711 ± 0.00199
165 | GCATAATA | 0.187
166 | CGATGAGA | 0.191 ± 0.0564
167 | ACGTATCT | 0.339 ± 0.0607
168 | CGGATCGA | 0.34 ± 0.0821
169 | CTATCCCC | 0.321 ± 0.0256
170 | GAATGATC | 0.306 ± 0.0507
171 | CCCTCTCA | 0.17 ± 0.048
172 | CAGATAGG | 0.245 ± 0.0333
173 | CCCGGATA | 0.424 ± 0.0139
